From paper PMC7862700, “An all-to-all approach to the identification of sequence-specific readers for epigenetic DNA modifications on cytosine”

What was measured:
Test in all cases: DAPPL (digital affinity profiling via proximity ligation, sequencing); 10 mM Tris-HCl pH 7.5, 50 mM NaCl, 1 mM DTT, 4% glycerol, room temperature, 30 min; GST-TFs on glutathione beads, 16-mer random dsDNA library, 0.1% formaldehyde crosslink after washing; high values mean tight binding
[1] = target: T1, FLI1 (Homo sapiens, UniProt Q01543 1-452); settings: protein: recombinant; tags: N-terminal GST; dsDNA, one strand shown
T1 sequence: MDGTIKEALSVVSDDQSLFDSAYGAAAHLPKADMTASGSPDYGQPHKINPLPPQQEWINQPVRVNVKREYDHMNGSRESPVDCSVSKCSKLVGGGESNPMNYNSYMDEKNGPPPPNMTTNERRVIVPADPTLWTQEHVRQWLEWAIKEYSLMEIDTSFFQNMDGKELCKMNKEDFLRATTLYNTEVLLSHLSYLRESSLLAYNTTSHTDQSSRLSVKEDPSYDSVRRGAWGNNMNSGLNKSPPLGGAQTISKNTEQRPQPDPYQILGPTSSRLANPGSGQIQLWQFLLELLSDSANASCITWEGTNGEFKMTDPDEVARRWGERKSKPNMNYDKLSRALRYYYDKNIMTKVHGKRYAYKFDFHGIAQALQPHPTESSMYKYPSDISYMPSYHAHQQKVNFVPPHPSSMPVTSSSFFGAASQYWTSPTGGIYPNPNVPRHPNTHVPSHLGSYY
Procedure, shortened: (§1)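 A tag-only sample was pooled with DNA-barcoded human transcription factors that had been expressed in yeast as GST fusions and captured on glutathione beads. The pools were incubated for 30 min at room temperature with 200 nmole of a random double-stranded 16-mer DNA library in Tris/NaCl/DTT/glycerol buffer, then washed, crosslinked with 0.1% formaldehyde, proximity-ligated (BsaI/T4 ligase, 1 h, 37 °C), PCR-amplified and sequenced on an Illumina NextSeq500. Binding signal is each hexamer's read frequency for a factor divided by its frequency for the tag-only sample.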

[2] = target: T2, ELK1 (Homo sapiens, UniProt P19419 1-428); settings: protein: recombinant; tags: N-terminal GST; dsDNA, one strand shown
T2 sequence: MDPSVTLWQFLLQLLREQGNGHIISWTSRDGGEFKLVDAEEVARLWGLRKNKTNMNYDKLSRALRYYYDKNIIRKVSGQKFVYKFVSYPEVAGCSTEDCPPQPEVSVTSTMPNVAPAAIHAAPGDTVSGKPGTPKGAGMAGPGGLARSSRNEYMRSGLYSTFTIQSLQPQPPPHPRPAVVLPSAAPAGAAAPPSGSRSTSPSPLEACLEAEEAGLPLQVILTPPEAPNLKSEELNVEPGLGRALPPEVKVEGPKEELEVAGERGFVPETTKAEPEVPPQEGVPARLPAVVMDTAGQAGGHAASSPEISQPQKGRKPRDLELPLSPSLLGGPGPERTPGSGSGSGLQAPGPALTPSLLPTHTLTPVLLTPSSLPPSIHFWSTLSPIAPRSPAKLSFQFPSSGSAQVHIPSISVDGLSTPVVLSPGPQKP
Procedure, shortened: as §1

[3] = target: T3, GABPA (Homo sapiens, UniProt Q06546 1-454); settings: protein: recombinant; tags: N-terminal GST; dsDNA, one strand shown
T3 sequence: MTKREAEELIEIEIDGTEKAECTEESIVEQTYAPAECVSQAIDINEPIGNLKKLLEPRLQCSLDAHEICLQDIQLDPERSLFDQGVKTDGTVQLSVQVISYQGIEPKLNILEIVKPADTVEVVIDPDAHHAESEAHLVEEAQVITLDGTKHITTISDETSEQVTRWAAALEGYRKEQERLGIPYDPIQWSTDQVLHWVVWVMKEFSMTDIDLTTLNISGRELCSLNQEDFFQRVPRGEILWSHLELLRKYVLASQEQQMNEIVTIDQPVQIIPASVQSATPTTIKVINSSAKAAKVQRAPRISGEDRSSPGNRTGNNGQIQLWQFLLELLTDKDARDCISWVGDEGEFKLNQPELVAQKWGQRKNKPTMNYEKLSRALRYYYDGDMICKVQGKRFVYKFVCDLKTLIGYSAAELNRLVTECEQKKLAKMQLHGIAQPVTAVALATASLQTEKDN
Procedure, shortened: as §1

[4] = target: T4, ERG (Homo sapiens, UniProt P11308 1-479); settings: protein: recombinant; tags: N-terminal GST; dsDNA, one strand shown
T4 sequence: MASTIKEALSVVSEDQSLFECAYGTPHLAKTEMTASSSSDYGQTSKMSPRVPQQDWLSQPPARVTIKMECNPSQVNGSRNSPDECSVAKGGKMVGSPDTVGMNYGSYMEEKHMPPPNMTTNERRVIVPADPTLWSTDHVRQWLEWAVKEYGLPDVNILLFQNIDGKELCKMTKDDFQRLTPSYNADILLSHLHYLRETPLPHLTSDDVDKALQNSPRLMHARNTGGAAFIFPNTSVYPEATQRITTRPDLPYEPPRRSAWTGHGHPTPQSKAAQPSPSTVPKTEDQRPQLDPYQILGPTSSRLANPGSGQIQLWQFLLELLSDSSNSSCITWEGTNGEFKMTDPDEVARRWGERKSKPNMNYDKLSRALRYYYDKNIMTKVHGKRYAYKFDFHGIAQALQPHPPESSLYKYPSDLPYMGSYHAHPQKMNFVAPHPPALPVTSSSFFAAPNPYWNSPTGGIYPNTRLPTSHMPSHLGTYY
Procedure, shortened: as §1

[5] = target: ELF1 (Homo sapiens, UniProt P32519 1-619); settings: protein: recombinant; tags: N-terminal GST; dsDNA, one strand shown
Sequence of ELF1 (P32519 whole entry): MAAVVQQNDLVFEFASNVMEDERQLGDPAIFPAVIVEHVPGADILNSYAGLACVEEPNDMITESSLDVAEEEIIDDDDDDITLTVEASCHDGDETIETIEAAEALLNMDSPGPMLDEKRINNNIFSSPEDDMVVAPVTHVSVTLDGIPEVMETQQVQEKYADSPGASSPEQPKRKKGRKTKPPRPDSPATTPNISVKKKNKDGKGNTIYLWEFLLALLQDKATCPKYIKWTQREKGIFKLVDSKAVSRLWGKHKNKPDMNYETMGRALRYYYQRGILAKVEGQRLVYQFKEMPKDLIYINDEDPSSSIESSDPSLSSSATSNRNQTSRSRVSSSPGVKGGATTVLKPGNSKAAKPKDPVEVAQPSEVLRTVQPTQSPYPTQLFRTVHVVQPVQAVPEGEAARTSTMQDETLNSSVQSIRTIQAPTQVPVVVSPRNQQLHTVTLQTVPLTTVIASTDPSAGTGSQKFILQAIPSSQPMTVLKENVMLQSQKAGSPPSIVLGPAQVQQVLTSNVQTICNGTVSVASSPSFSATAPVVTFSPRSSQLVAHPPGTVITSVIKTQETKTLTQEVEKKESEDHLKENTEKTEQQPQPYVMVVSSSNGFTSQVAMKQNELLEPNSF
Procedure, shortened: as §1

[6] = target: T5, EHF (Homo sapiens, UniProt Q9NZC4 1-300); settings: protein: recombinant; tags: N-terminal GST; dsDNA, one strand shown
T5 sequence: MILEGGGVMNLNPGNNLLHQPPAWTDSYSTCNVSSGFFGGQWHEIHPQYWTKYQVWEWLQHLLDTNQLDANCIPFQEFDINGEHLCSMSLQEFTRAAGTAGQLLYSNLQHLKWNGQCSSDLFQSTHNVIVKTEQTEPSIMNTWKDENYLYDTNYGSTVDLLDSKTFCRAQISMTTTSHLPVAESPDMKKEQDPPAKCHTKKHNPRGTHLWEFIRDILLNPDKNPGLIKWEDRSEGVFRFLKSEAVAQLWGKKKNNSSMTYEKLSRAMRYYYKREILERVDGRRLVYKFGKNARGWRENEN
Procedure, shortened: as §1

[7] = target: SPI1 (Homo sapiens, UniProt P17947 1-270); settings: protein: recombinant; tags: N-terminal GST; dsDNA, one strand shown
Procedure, shortened: as §1

[8] = target: SPIB (Homo sapiens, UniProt Q01892 1-262); settings: protein: recombinant; tags: N-terminal GST; dsDNA, one strand shown
Sequence of SPIB (Q01892 whole entry): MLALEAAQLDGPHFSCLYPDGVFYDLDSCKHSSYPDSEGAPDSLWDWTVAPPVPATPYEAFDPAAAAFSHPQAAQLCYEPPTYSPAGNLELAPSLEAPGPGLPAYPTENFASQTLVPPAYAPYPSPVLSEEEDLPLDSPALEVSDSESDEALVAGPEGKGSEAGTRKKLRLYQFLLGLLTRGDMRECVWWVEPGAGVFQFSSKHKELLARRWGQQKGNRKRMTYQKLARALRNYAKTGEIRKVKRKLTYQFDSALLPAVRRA
Procedure, shortened: as §1

[9] = target: T6, ELK3 (Homo sapiens, UniProt P41970 1-407); settings: protein: recombinant; tags: N-terminal GST; dsDNA, one strand shown
T6 sequence: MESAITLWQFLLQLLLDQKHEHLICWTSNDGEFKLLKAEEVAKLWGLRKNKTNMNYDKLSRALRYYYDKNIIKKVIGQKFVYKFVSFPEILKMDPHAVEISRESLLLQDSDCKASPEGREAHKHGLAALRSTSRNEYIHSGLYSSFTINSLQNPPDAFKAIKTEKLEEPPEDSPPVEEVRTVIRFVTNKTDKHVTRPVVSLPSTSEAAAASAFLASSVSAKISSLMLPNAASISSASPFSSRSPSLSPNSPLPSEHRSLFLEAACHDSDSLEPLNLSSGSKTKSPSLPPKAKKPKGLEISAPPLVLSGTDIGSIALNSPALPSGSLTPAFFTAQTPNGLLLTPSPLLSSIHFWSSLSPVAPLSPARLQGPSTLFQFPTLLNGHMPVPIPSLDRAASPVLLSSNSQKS
Procedure, shortened: as §1

[10] = target: T7, FEV (Homo sapiens, UniProt Q99581 1-238); settings: protein: recombinant; tags: N-terminal GST; dsDNA, one strand shown
T7 sequence: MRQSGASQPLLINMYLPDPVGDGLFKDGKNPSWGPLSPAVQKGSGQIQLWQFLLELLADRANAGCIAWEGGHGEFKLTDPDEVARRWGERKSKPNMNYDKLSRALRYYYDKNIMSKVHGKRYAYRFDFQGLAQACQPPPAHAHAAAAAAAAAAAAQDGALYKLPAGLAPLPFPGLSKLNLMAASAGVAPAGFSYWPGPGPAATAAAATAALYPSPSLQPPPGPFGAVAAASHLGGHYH
Procedure, shortened: as §1

[11] = target: ETV5 (Homo sapiens, UniProt P41161 1-510); settings: protein: recombinant; tags: N-terminal GST; dsDNA, one strand shown
Sequence of ETV5 (P41161 whole entry): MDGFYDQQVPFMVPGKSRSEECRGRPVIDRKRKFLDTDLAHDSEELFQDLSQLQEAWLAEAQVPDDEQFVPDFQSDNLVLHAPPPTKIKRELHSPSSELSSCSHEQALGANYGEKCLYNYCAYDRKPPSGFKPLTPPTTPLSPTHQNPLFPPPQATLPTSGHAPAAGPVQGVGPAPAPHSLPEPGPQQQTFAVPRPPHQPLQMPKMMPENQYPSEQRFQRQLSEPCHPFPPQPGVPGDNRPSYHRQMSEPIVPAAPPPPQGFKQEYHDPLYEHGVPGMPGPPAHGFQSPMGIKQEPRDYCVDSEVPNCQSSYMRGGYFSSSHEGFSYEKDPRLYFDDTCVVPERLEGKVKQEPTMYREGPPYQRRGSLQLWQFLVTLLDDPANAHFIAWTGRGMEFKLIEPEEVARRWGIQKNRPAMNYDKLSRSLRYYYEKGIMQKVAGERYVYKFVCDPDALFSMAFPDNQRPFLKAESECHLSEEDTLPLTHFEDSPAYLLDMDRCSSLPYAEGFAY
Procedure, shortened: as §1

[12] = target: HSF1 (Homo sapiens, UniProt Q00613 1-529); settings: protein: recombinant; tags: N-terminal GST; chain copies: 3; dsDNA, one strand shown
Sequence of HSF1 (Q00613 whole entry): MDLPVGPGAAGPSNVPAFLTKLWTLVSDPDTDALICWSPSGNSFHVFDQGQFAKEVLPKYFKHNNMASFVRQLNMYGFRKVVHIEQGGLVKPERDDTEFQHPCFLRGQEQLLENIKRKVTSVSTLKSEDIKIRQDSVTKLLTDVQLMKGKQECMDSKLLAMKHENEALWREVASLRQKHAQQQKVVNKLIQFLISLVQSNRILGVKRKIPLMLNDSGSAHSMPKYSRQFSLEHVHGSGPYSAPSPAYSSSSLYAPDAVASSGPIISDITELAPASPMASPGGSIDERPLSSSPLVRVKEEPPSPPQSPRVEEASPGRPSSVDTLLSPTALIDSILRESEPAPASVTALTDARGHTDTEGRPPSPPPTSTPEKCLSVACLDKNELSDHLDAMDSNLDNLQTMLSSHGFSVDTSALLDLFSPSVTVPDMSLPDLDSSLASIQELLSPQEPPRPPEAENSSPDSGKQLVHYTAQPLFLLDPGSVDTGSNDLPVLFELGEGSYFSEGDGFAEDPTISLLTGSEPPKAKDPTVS
Procedure, shortened: as §1

[13] = target: T8, SPIC (Homo sapiens, UniProt Q8N5J4 1-248); settings: protein: recombinant; tags: N-terminal GST; dsDNA, one strand shown
T8 sequence: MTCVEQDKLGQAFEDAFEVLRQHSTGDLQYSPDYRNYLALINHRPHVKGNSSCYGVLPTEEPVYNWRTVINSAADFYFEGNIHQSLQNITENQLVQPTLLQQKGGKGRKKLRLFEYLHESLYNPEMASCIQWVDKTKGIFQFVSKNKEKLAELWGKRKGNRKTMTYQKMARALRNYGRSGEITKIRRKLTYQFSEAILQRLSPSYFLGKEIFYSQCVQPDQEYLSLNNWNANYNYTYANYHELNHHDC
Procedure, shortened: as §1

[14] = target: ELF4 (Homo sapiens, UniProt Q99607 1-663); settings: protein: recombinant; tags: N-terminal GST; dsDNA, one strand shown
Sequence of ELF4 (Q99607 whole entry): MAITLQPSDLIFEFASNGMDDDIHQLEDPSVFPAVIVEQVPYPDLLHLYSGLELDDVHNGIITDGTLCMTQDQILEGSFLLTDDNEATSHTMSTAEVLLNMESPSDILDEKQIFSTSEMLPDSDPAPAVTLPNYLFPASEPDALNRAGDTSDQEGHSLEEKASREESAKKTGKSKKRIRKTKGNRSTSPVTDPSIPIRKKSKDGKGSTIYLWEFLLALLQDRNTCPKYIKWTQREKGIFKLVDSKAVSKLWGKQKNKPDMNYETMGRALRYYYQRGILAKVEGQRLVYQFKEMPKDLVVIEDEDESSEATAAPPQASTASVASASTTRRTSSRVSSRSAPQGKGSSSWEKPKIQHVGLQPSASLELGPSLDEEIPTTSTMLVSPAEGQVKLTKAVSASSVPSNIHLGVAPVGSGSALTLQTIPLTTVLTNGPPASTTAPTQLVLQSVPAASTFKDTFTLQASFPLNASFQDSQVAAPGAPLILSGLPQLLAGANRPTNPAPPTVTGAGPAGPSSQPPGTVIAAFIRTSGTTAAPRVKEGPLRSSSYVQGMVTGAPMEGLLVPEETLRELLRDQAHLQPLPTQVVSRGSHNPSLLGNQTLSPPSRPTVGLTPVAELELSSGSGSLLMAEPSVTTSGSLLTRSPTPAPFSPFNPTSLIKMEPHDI
Procedure, shortened: as §1

[15] = target: T9, ELK4 (Homo sapiens, UniProt P28324-2 1-405); settings: protein: recombinant; tags: N-terminal GST; dsDNA, one strand shown
T9 sequence: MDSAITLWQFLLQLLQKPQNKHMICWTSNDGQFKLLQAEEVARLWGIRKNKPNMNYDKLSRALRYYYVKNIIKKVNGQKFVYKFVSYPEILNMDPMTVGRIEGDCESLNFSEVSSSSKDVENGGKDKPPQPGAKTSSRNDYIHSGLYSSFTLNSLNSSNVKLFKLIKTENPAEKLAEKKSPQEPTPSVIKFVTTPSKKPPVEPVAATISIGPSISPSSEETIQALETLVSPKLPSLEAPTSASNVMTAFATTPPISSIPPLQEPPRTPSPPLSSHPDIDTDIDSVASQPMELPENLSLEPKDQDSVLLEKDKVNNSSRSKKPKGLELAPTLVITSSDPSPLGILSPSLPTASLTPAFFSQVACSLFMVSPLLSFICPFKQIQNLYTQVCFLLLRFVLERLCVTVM
Procedure, shortened: as §1

[16] = target: T10, ETV2 (Homo sapiens, UniProt O00321 1-342); settings: protein: recombinant; tags: N-terminal GST; dsDNA, one strand shown
T10 sequence: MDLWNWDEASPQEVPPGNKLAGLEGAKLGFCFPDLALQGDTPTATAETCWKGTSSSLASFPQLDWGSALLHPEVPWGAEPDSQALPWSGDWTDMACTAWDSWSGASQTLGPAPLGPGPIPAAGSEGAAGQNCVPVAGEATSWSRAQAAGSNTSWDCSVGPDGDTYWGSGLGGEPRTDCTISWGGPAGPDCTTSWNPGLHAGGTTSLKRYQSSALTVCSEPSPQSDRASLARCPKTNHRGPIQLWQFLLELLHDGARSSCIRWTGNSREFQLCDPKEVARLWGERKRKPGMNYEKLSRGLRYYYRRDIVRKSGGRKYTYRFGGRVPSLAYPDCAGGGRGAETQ
Procedure, shortened: as §1

[17] = target: T11, ELF3 (Homo sapiens, UniProt P78545 1-371); settings: protein: recombinant; tags: N-terminal GST; dsDNA, one strand shown
T11 sequence: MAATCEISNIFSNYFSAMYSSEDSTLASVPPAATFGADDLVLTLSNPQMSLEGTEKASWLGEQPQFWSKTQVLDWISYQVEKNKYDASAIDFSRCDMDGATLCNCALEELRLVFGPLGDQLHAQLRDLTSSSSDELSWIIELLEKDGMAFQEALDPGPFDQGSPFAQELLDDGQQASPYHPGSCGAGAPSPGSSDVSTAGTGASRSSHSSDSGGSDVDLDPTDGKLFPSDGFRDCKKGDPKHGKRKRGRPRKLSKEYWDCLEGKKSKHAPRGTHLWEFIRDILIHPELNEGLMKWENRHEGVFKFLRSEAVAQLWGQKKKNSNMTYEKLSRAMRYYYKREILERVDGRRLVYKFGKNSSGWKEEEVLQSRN
Procedure, shortened: as §1

[18] = target: CRX (Homo sapiens, UniProt O43186 1-299); settings: protein: recombinant; tags: N-terminal GST; dsDNA, one strand shown
Sequence of CRX (O43186 whole entry): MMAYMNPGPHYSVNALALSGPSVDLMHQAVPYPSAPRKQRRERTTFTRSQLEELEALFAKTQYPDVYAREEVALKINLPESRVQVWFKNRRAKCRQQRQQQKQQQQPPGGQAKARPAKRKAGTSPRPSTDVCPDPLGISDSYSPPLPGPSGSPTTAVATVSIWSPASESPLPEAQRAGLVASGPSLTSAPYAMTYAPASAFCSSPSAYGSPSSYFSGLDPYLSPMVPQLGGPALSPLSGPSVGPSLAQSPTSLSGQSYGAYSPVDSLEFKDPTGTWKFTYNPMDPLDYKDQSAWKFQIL
Procedure, shortened: as §1

[19] = target: ETV1 (Homo sapiens, UniProt P50549 1-477); settings: protein: recombinant; tags: N-terminal GST; dsDNA, one strand shown
Sequence of ETV1 (P50549 whole entry): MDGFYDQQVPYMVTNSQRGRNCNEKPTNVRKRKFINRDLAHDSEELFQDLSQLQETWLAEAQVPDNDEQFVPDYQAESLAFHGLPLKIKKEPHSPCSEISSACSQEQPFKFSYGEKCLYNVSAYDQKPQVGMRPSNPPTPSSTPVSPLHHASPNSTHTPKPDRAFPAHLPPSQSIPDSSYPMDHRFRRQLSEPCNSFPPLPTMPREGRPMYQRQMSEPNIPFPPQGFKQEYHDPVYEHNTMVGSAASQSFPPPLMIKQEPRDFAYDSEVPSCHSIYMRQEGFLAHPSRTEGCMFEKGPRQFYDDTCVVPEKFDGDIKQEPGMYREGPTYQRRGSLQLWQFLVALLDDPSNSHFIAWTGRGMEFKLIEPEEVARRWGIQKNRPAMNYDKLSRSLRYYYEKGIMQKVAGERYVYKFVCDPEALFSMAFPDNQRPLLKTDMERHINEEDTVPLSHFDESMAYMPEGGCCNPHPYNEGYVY
Procedure, shortened: as §1

ACCTGG
binding signal [1]: 1.25 fold enrichment (6-mer frequency, TF over GST control) | binding signal [2]: 1.28 fold enrichment (6-mer frequency, TF over GST control) | binding signal [3]: 1.25 fold enrichment (6-mer frequency, TF over GST control) | binding signal [4]: 1.25 fold enrichment (6-mer frequency, TF over GST control) | binding signal [5]: 1.25 fold enrichment (6-mer frequency, TF over GST control) | binding signal [6]: 1.22 fold enrichment (6-mer frequency, TF over GST control) | binding signal [7]: 1.2 fold enrichment (6-mer frequency, TF over GST control) | binding signal [8]: 1.31 fold enrichment (6-mer frequency, TF over GST control) | binding signal [9]: 1.23 fold enrichment (6-mer frequency, TF over GST control) | binding signal [10]: 1.17 fold enrichment (6-mer frequency, TF over GST control) | binding signal [11]: 1.2 fold enrichment (6-mer frequency, TF over GST control) | binding signal [12]: 1.2 fold enrichment (6-mer frequency, TF over GST control) | binding signal [13]: 1.18 fold enrichment (6-mer frequency, TF over GST control) | binding signal [14]: 1.33 fold enrichment (6-mer frequency, TF over GST control) | binding signal [15]: 1.25 fold enrichment (6-mer frequency, TF over GST control) | binding signal [16]: 1.35 fold enrichment (6-mer frequency, TF over GST control) | binding signal [17]: 1.19 fold enrichment (6-mer frequency, TF over GST control) | binding signal [18]: 1.14 fold enrichment (6-mer frequency, TF over GST control) | binding signal [19]: 1.29 fold enrichment (6-mer frequency, TF over GST control)
